This is a sample that favours compounds with a hit; in the whole collection about 4.3% have one here.
TRPM1 prom inh: reduces MITF-dependent TRPM1 promoter luciferase signal; 0.83% of 330,000 active; SK-MEL-5 TRPM1 promoter luciferase, 24 h; inhibition, % at 12.5 µM;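 active means mean inhibition across replicates of 60% or more, whatever share of single replicates reaches that level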
CF NFkB inh: blocks PAF-induced NF-kB reporter in cystic fibrosis cells; KKLEB NF-kB-GFP reporter, GFP fluorescence overnight; 0.86% of 360,000 active; AID 588850; inhibition, % at 5 µM;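 active means at least 50% inhibition at 5 µM, scaled per plate between neutral and stimulator controls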;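 further: PAF is a Pseudomonas aeruginosa culture filtrate used as stimulus; plate controls were PAF-stimulated DMSO wells for no effect and unstimulated DMSO wells for full effect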
Peg3 prom inh: Peg3 promoter activity inhibition; HeLa PEG-Prom luciferase reporter, luminescence, overnight; inhibition, % at 20 µM; 1.7% of 360,000 active;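 active means inhibition of at least 50% at 20 µM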
HIF-2a inh: inhibitors of HIF-2a | 0.72% of 360,000 active | AID 624352 | inhibition, % at 18.8 µM | 786-0 RCC cells HIF-2a reporter, luciferase luminescence, overnight;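 active means inhibition of the luminescence signal of 40% or more relative to plate controls, in a single-dose primary screen at 18.75 µM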
KKLEB cytotox: CF airway cell cytotoxicity counter-screen; KKLEB CF airway cells viability, ATPlite luminescence, overnight; hits give low values; cells stimulated with P. aeruginosa culture filtrate; activity change (cytotoxicity), % at 5 µM; 0.36% of 360,000 active;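 active means corrected activity change at or below -50% at 5 µM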
CHOP inh: CHOP inhibition in unfolded protein response | inhibition, % at 10 µM | AID 2732 | 3.8% of 220,000 active | CHO-K1 CHOP-promoter luciferase, tunicamycin-induced, 15-18 h;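 active means compounds that reduced the stress-induced luciferase reporter signal by more than about 70% of percent inhibition, limit read from the data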;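 further: 0% = tunicamycin plus vehicle and 100% = wells without tunicamycin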
* = called active by the depositor; / = no result shown.

SMILES	TRPM1 prom inh	CF NFkB inh	Peg3 prom inh	HIF-2a inh	KKLEB cytotox	CHOP inh
CC(=O)Nc1cccc(-c2csc(N)n2)c1	-9	-20	1	5	3	15
Cn1cnnc1Sc1nc([N+](=O)[O-])nn1C	11	0	9	7	0	-6
CCCN(C(=O)COC(=O)CNC(=O)c1ccc2ccccc2c1)c1c(N)n(Cc2ccccc2)c(=O)[nH]c1=O	-12	-9	-8	0	14	/
NCc1cc2c3c(c1)CCCN3CCC2	3	-17	5	1	5	/
COc1cc(/C=C2\SC(=Nc3ccccc3)NC2=O)cc(Cl)c1O	-20	24	13	-14	-16	/
CC1=C(C(=O)Nc2cc(C(=O)N3CCC(C)CC3)ccc2C)SCCO1	1	19	-26	-8	-4	/
CSCCC(NC(=O)c1ccc([N+](=O)[O-])cc1Cl)C(=O)OC(C)C(=O)NCc1ccco1 (configuration not stated)	-1	-12	1	7	10	/
CCCCC1=CC2=C(c3ccco3)C(=O)C(C)(OC(=O)c3ccc(OC)cc3)C(=O)C2=CN1CC(C)C (configuration not stated)	-7	-2	-7	1	10	79*
CSc1ccc2c(c1)C(N1CCN(C)CC1)Cc1ccc(F)cc1S2 (configuration not stated)	/	11	115*	-14	-25	/
O=C(Nc1ccnn1C1CCNCC1)c1ccc2c(c1)OCO2	0	0	-1	-6	11	/
CNc1ncnc2c1ncn2[C@H]1C[C@H](OP(=O)(O)O)[C@@H](COP(=O)(O)O)O1	/	/	/	/	/	-8
COc1cc(Br)cc(C(=O)N2CCc3ccccc32)c1OC	/	16	7	16	-3	/
Cc1ccc(C(=O)Nc2c(C)n(C)n(-c3ccccc3)c2=O)cc1	6	-6	7	22	13	-3
O=C(NCc1cccnc1)C(=O)NCC1OCCCN1S(=O)(=O)c1cc(F)ccc1F (configuration not stated)	/	-14	-32	-24	11	/
COc1ccc(C2=NS(=O)(=O)N(C)C(C(=O)Nc3ccc(C(C)=O)cc3)=C2)cc1OC	20	4	34	9	-4	/
CC1=[N+](C)c2c(ccc3cccnc23)C1(C)C	-35	14	23	-21	-1	75*
NC(Cc1ccc(Cl)cc1)c1csc(Nc2ccc(C(F)(F)F)cn2)n1 (configuration not stated)	/	27	101*	12	-7	/
CC(C)C(NC(=O)c1ccc(Cl)c([N+](=O)[O-])c1)C(=O)NCc1ccccn1 (configuration not stated)	8	-16	12	11	5	/
CN(Cc1ccccc1)c1nc2c(c(=O)[nH]c(=O)n2C)n1Cc1ccccc1	8	-34	9	24	6	30
S=C(NCC1CCCCC1)Nc1ccc(Oc2ccccc2)cc1	8	5	27	-11	-2	73*
Cc1ccc(C(=O)NNC(=O)CCCN2C(=O)/C(=C/c3ccccc3Cl)SC2=S)cc1	7	20	49	87*	-10	31
COC(=O)N/N=C/c1ccc([N+](=O)[O-])s1	23	-28	-5	4	1	-57
O=[N+]([O-])c1ccccc1/C=N/Nc1nc(N2CCCC2)nc(N2CCCC2)n1	24	-9	15	9	-1	75*
Cc1c(C(=O)N2CCN(Cc3ccc4c(c3)OCO4)CC2)sc2ncnc(N3CCN(c4ccccc4)CC3)c12	15	-24	58*	-3	9	/
CCN1CCN(c2ccc(S(=O)(=O)N3CCCCC3)cc2NC(=O)/C=C/c2ccc(F)cc2)CC1	-4	6	18	4	-12	/
SMILES	TRPM1 prom inh	CF NFkB inh	Peg3 prom inh	HIF-2a inh	KKLEB cytotox	CHOP inh
O=C(COc1ccc(Cl)cc1)Nc1nnc(-c2ccc3c(c2)CCCC3)o1	-33	19	-182	-137	-14	87*
N#Cc1cn(CCOc2ccccc2F)c2ccccc12	-10	5	-49	-118	-6	74*
Cc1ccc(-n2c(SCC(=O)c3c(N)n(C)c(=O)n(C)c3=O)nc3sc4c(c3c2=O)CCCC4)c(C)c1	1	-12	12	17	11	73*
COc1cc(/C=C/C(=O)OCC(=O)N2CCC(C)CC2)ccc1O	-2	-4	-2	6	7	/
O=C1C(NS(=O)(=O)c2cccs2)=C(N2CCN(c3cccc(Cl)c3)CC2)C(=O)c2ccccc21	9	-14	6	12	-15	73*
COC(=O)c1ccccc1NC(=O)c1sc(=S)n(C)c1N	0	-19	3	-6	14	82*
O=C(/C=C/Nc1ccc(F)cc1Br)c1ccccc1	58	4	39	52*	-72*	45
COc1ccc2nc(NC(=O)c3cccc(-c4cc5ccccc5oc4=O)c3)sc2c1	2	60*	99*	-95	-54*	105*
CCOC(=O)Cc1csc(NC(=O)CSc2nc(N)c3c(C)c(C)sc3n2)n1	13	-4	3	15	5	48
Cc1cc(C)n(C(C[N+](=O)[O-])c2ccc(Cl)cc2)n1 (configuration not stated)	32	-6	99*	23	5	39
CN(C)CCNC(=O)C(c1ccccc1)c1ccccc1	9	11	9	9	0	6
Cc1ccc(C(=O)O[C@H](C(=O)O)[C@H](OC(=O)c2ccc(C)cc2)C(=O)O)cc1 (tested in a mixture with another compound)	/	/	/	/	/	5
O=C(NCC(=O)N1CCN(S(=O)(=O)c2ccccc2)CC1)c1ccc(Br)o1	2	24	0	14	-12	/
Cc1ccc(Nc2nc(N/N=C/c3c[nH]c4ccccc34)nc(N3CCOCC3)n2)cc1	-29	13	14	-79	-16	95*
CC(=O)Oc1c(I)cc(I)cc1C(=O)Nc1ccc(Cl)cc1	-8	70*	20	-121	-39	/
O=C(NCC1CCCO1)C(=O)N/N=C\c1ccc2c(c1)OCO2 (configuration not stated)	-9	-4	-18	-11	-5	/
CN(C)c1ccc(CNC(=O)CCNS(=O)(=O)c2cc(Br)cnc2N)cc1	-5	32	4	15	-24	/
COc1ccc(OC)c2sc(NC(=O)c3ccc(Br)s3)nc12	5	40	27	-42	0	91*
CSc1ccc(CNc2ccc(C)cc2)cc1	-61	9	-215	-211	5	42
O=C1/C(=C/c2ccc(F)cc2)SC(=S)N1CC(=O)N1CCCCC1c1cccnc1 (configuration not stated)	7	17	103*	34	-6	/
O=C(NCc1cccs1)c1ccc2sc([C@@H]3O[C@H](CO)[C@H](O)[C@H](O)[C@H]3O)nc2c1	/	6	-1	-11	-6	/
CC1(C)CC(=O)C=C(c2ccc(COC(=O)C3CC3)cc2)C1=O	/	-13	-82	-19	10	/

High-throughput results as filed in PubChem.
